Some test systems named below: HT29 colon; SNB-75 CNS; U251 CNS; PC-3 prostate; SK-MEL-5 melanoma; UACC-62 melanoma; LOX IMVI melanoma; SK-MEL-28 melanoma; SK-MEL-2 melanoma; SNB-19 CNS.
Assay in all cases: NCI-60 one-dose screen, 48 h (100 = growth as untreated, 0 = no growth, -100 = all killed)
Holding throughout (settings): 10 µM

This is part of a sample that, as a whole, favours compounds with a hit. Of some 83,000 tested, about 20% had one in any assay.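 Note: values are percent growth. 100 is the growth of untreated cells, values between 100 and 0 indicate rising inhibition; between -100 and 0 indicates cell death.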 Unmarked numbers belong to inactive results. The source made the active and inactive calls. Rule for the calls: active = growth percent below 10; inactive = the rest.

`COc1cc(Cl)cc(-c2nn(-c3cccc(NC(=O)Nc4ccc(Cl)c(C(F)(F)F)c4)c3)cc2-c2ccncc2)c1`: the growth in the assay with HT29 colon is 5.57% (active); in the assay with SNB-75 CNS it was 14.5%; in the assay with U251 CNS, -48.3% (active); in the assay with PC-3 prostate, -13% (active); in the assay with SK-MEL-5 melanoma it was -71.2% (active); with UACC-62 melanoma, 6.62% (active). Moreover, the growth in the assay with LOX IMVI melanoma is 4.81% (active); in the assay on SK-MEL-28 melanoma it was 23.6%; in the assay on SK-MEL-2 melanoma, -34% (active).
For the compound `CCCC#CCN(CC)CC`, the growth is 104% in the assay with HT29 colon; 97.1% with SNB-75 CNS; 91.2% in the assay with U251 CNS; 86% in the assay with PC-3 prostate; 104% in the assay with SK-MEL-5 melanoma; 99.1% in the assay on UACC-62 melanoma. In addition, the growth in the assay with LOX IMVI melanoma is 102%; with SK-MEL-28 melanoma, 108%; with SK-MEL-2 melanoma, 114%.
As to `O=C1/C(=C\c2ccc(Br)cc2)CN(C(=O)c2ccccc2F)C/C1=C\c1ccc(Br)cc1`, the growth was -47.4% (active) with HT29 colon; 56.5% in the assay on SNB-75 CNS; 54.3% in the assay on SNB-19 CNS; -66.6% (active) in the assay with U251 CNS; 30.4% in the assay with SK-MEL-5 melanoma; -3.15% (active) with UACC-62 melanoma. For the same compound, the results for the growth in the assay with LOX IMVI melanoma, with SK-MEL-28 melanoma and in the assay with SK-MEL-2 melanoma were -85.5% (active), 15.1% and 66%, respectively.
As to `CN(C)c1ccc(-c2cc(-c3cccc(NS(C)(=O)=O)c3)nc(N)c2C#N)cc1`, the growth in the assay with HT29 colon is 8.8% (active); in the assay with SNB-75 CNS, -2.46% (active); in the assay on U251 CNS, 20.3%; in the assay with PC-3 prostate, 10.4%; with SK-MEL-5 melanoma it was 4.17% (active); in the assay with UACC-62 melanoma it was 47.4%. The results for the growth in the assay on LOX IMVI melanoma, in the assay on SK-MEL-28 melanoma and with SK-MEL-2 melanoma were 23.7%, 69% and 57.2%, respectively.
On to `Clc1nc(Cl)c2c(ncn2C/C=C\Cn2cnc3c(Cl)nc(Cl)nc32)n1`, for which the growth is -30.6% (active) in the assay on HT29 colon; -28.9% (active) with SNB-75 CNS; -93.6% (active) with U251 CNS; -96.2% (active) in the assay on PC-3 prostate; -91% (active) in the assay on SK-MEL-5 melanoma; -79% (active) in the assay on UACC-62 melanoma. Also, the growth in the assay on LOX IMVI melanoma was -94.2% (active); in the assay with SK-MEL-28 melanoma it was -50.3% (active); with SK-MEL-2 melanoma, 5.02% (active).
Consider `O=[N+]([O-])c1ccc(Oc2cccnc2)c([N+](=O)[O-])c1`, for which the growth in the assay on HT29 colon is -4.49% (active); in the assay on SNB-75 CNS it was 87.7%; in the assay with U251 CNS, 85.7%; with PC-3 prostate it was 83.1%; in the assay on SK-MEL-5 melanoma, 79.1%; in the assay on UACC-62 melanoma, 84.5%. The growth in the assay on LOX IMVI melanoma is 24.1%; in the assay with SK-MEL-28 melanoma it was 97.6%.
In the case of `CCCN(CCC)CCC(O)c1cc2c(c3ccccc13)CCCC2` (stereo not given), the growth with HT29 colon was 52.3%; with SNB-75 CNS it was 75.7%; in the assay on U251 CNS it was 83.5%; in the assay with UACC-62 melanoma, 81.7%; with LOX IMVI melanoma, 89%; in the assay on SK-MEL-28 melanoma, 98.1%. In addition, in the assay on SK-MEL-2 melanoma, the growth is 108%.
`COc1cc(NC(=O)c2sc3nc4c(cc3c2N)C(O)CCC4)cc(OC)c1` (stereo not given): the growth in the assay with HT29 colon is 67%; in the assay on SNB-75 CNS, 82.1%; with U251 CNS, 78.6%; in the assay on PC-3 prostate it was 99.5%; with SK-MEL-5 melanoma, 88.4%; with UACC-62 melanoma, 73%. Besides, the growth with LOX IMVI melanoma was 93.3%; in the assay with SK-MEL-28 melanoma it was 85.1%; in the assay with SK-MEL-2 melanoma, 61.6%.
With `CCN(CC)CCCC(C)Nc1nc(-c2ccc(OC)cc2)nc2cc(Cl)ccc12` (stereo not given), the growth with HT29 colon is 27.9%; in the assay with SNB-75 CNS, 59.6%; in the assay with U251 CNS, 57%; with PC-3 prostate it was 48.4%; with SK-MEL-5 melanoma it was 0.434% (active); in the assay with UACC-62 melanoma, -46.9% (active). Also, the growth is 32.8% in the assay with LOX IMVI melanoma, -70% (active) in the assay with SK-MEL-28 melanoma and 98.2% in the assay with SK-MEL-2 melanoma.
In the case of `CCN(CC)CCN1CC(=O)Nc2cc(Cl)ccc21`, the growth in the assay with HT29 colon was 112%; in the assay with SNB-75 CNS, 92.1%; with SNB-19 CNS, 104%; in the assay on U251 CNS, 99.7%; in the assay on UACC-62 melanoma, 94.4%; with LOX IMVI melanoma it was 102%. Also, the growth with SK-MEL-28 melanoma is 115%; in the assay on SK-MEL-2 melanoma it was 104%.
With `O=C(CCCCC(=O)Nc1ccc2c(c1)/C(=C/c1ccc[nH]1)C(=O)N2)NO`, the growth in the assay with HT29 colon was 68.7%; with SNB-75 CNS, 47.7%; in the assay with U251 CNS it was 69.3%; in the assay on PC-3 prostate, 80.1%; in the assay with SK-MEL-5 melanoma, 65%; in the assay on UACC-62 melanoma, 68.5%. In addition, the growth is 94.4% in the assay with LOX IMVI melanoma, 60.4% with SK-MEL-28 melanoma and 59.4% in the assay with SK-MEL-2 melanoma.
As to `O=C(Nc1cccc(-n2cc(-c3ccncc3)c(-c3cc(O)cc(Cl)c3)n2)c1)c1ccc(N2CCOCC2)c(C(F)(F)F)c1`, the growth in the assay with HT29 colon is 16.9%; in the assay on SNB-75 CNS, 23.1%; in the assay with U251 CNS, -9.64% (active); with PC-3 prostate, 19.1%; with SK-MEL-5 melanoma, 32.2%; in the assay with UACC-62 melanoma, 10.8%. Moreover, the growth is -48.7% (active) in the assay on LOX IMVI melanoma, -52.4% (active) in the assay with SK-MEL-28 melanoma and 22.9% in the assay with SK-MEL-2 melanoma.
Take `Oc1[nH]c2cc(Cl)ccc2c1/C=c1/ccc2c(c1)N=C(c1cc(F)cc(F)c1)N=2`: the growth with HT29 colon is 3.28% (active); with SNB-75 CNS, -21.5% (active); in the assay on U251 CNS, 20.7%; in the assay on PC-3 prostate, 13%; in the assay with SK-MEL-5 melanoma, 15.5%; in the assay with UACC-62 melanoma it was 36.4%. For the same compound, the growth was 37.7% in the assay on LOX IMVI melanoma, 40.1% with SK-MEL-28 melanoma and 20.4% in the assay on SK-MEL-2 melanoma.
As to `COc1cc(C(=C2O[C@@H]([C@H]3COC(C)(C)O3)[C@H]3OC(C)(C)O[C@@H]23)c2cc(OC)c(OC)c(OC)c2)cc(OC)c1OC`, the growth with HT29 colon is 114%; with SNB-75 CNS it was 99.8%; in the assay on U251 CNS it was 107%; in the assay with PC-3 prostate, 90%; in the assay on SK-MEL-5 melanoma, 105%; with UACC-62 melanoma, 100%. For the same compound, the growth in the assay on LOX IMVI melanoma is 99.1%; in the assay with SK-MEL-2 melanoma it was 158%.
In the case of `CC12O[C@H](C[C@@H](OC(=O)c3ccccc3)[C@H]1O)n1c3ccccc3c3c4c(c5c6ccccc6n2c5c31)C(=O)NC4=O`, the growth in the assay on HT29 colon is 78.5%; in the assay on SNB-75 CNS, 45.7%; with U251 CNS, 77.1%; in the assay with PC-3 prostate it was 42.5%; in the assay on SK-MEL-5 melanoma it was 48.6%; with UACC-62 melanoma it was 55%. For the same compound, the values for the growth in the assay with LOX IMVI melanoma, with SK-MEL-28 melanoma and in the assay with SK-MEL-2 melanoma were 72.7%, 90.4% and 54.2%, respectively.

Source of the values: PubChem BioAssay (NCI).
